The panel holds about 83,000 compounds, 20% with a hit somewhere; the sample as a whole holds those more often.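 Treatment: one concentration, 48 hours, 96-well format. Scoring: percent growth, with anything below 10 considered active.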 A number with no mark means an inactive call. Active and inactive are the calls of the source.
How the values were obtained:
Test in all cases: NCI-60 one-dose screen, 48 h (100 = growth as untreated, 0 = no growth, -100 = all killed)
Conditions in all cases: 10 µM unless noted
NCI-H23 lung = test system: NCI-H23 lung
NCI-H226 lung = test system: NCI-H226 lung
NCI-H322M lung = test system: NCI-H322M lung
HOP-62 NSCLC = test system: HOP-62 NSCLC
NCI-H460 lung = test system: NCI-H460 lung
NCI-H522 lung = test system: NCI-H522 lung
A549/ATCC NSCLC = test system: A549/ATCC NSCLC
786-0 renal = test system: 786-0 renal
COLO 205 colon = test system: COLO 205 colon
DU-145 prostate = test system: DU-145 prostate
K-562 leukemia = test system: K-562 leukemia
MALME-3M melanoma = test system: MALME-3M melanoma
MDA-MB-231 breast = test system: MDA-MB-231 breast
RXF 393 renal = test system: RXF 393 renal
SF-268 CNS = test system: SF-268 CNS
SF-295 CNS = test system: SF-295 CNS
SF-539 CNS = test system: SF-539 CNS
UACC-257 melanoma = test system: UACC-257 melanoma
M14 melanoma = test system: M14 melanoma
HCT-15 colon = test system: HCT-15 colon

Compound: Cc1ccc([N+](=O)[O-])cc1NC(=O)Nc1cccc(F)c1
- growth (NCI-H23 lung): 42.2%
- growth (NCI-H226 lung): 69.6%
- growth (NCI-H322M lung): 98.3%
- growth (HOP-62 NSCLC): 99.4%
- growth (NCI-H460 lung): 47.2%
- growth (NCI-H522 lung): 31.4%
- growth (A549/ATCC NSCLC): 57.9%
- growth (786-0 renal): 71.6%
- growth (COLO 205 colon): 138%
- growth (DU-145 prostate): 84.6%
- growth (K-562 leukemia): 31.4%
- growth (MALME-3M melanoma): 99.6%
- growth (MDA-MB-231 breast): 93.4%
- growth (RXF 393 renal): 126%
- growth (SF-268 CNS): 100%
- growth (SF-295 CNS): 50.3%
- growth (SF-539 CNS): 85.1%
- growth (UACC-257 melanoma): 82%
- growth (M14 melanoma): 67.7%
- growth (HCT-15 colon): 68.4%

Compound: Cc1cc(=O)n2n1-c1ccc(Cl)cc1NC(=O)C2
- growth (NCI-H23 lung): 109%
- growth (NCI-H226 lung): 93.9%
- growth (NCI-H322M lung): 85.6%
- growth (HOP-62 NSCLC): 104%
- growth (NCI-H460 lung): 112%
- growth (NCI-H522 lung): 96.2%
- growth (A549/ATCC NSCLC): 100%
- growth (786-0 renal): 108%
- growth (COLO 205 colon): 115%
- growth (DU-145 prostate): 111%
- growth (K-562 leukemia): 104%
- growth (MALME-3M melanoma): 103%
- growth (MDA-MB-231 breast): 122%
- growth (RXF 393 renal): 104%
- growth (SF-268 CNS): 109%
- growth (SF-295 CNS): 98.2%
- growth (SF-539 CNS): 99%
- growth (UACC-257 melanoma): 89%
- growth (M14 melanoma): 115%
- growth (HCT-15 colon): 101%

Compound: CCCCCCCCCCSc1ncnc2nc[nH]c12
- growth (NCI-H23 lung): 36.8%
- growth (NCI-H226 lung): 67.4%
- growth (NCI-H322M lung): 88.5%
- growth (HOP-62 NSCLC): 86.3%
- growth (NCI-H460 lung): 65.8%
- growth (NCI-H522 lung): 57.1%
- growth (A549/ATCC NSCLC): 58.5%
- growth (786-0 renal): 71.3%
- growth (COLO 205 colon): 113%
- growth (DU-145 prostate): 75%
- growth (K-562 leukemia): 48.5%
- growth (MALME-3M melanoma): 102%
- growth (MDA-MB-231 breast): 75.3%
- growth (RXF 393 renal): 89.5%
- growth (SF-268 CNS): 83.7%
- growth (SF-295 CNS): 68.7%
- growth (SF-539 CNS): 86.8%
- growth (UACC-257 melanoma): 48.5%
- growth (M14 melanoma): 94%
- growth (HCT-15 colon): 82.4%

Compound: O=C(O)c1ccc(NC(=O)c2cccc(Nc3ccnc(C(F)(F)F)c3)c2)cc1
- growth (NCI-H23 lung): 102%
- growth (NCI-H226 lung): 99.8%
- growth (NCI-H322M lung): 101%
- growth (HOP-62 NSCLC): 107%
- growth (NCI-H460 lung): 107%
- growth (NCI-H522 lung): 87%
- growth (A549/ATCC NSCLC): 106%
- growth (786-0 renal): 97.9%
- growth (COLO 205 colon): 112%
- growth (DU-145 prostate): 116%
- growth (K-562 leukemia): 105%
- growth (MALME-3M melanoma): 93.5%
- growth (MDA-MB-231 breast): 110%
- growth (RXF 393 renal): 103%
- growth (SF-268 CNS): 104%
- growth (SF-295 CNS): 88.8%
- growth (SF-539 CNS): 106%
- growth (UACC-257 melanoma): 98.7%
- growth (M14 melanoma): 95.6%
- growth (HCT-15 colon): 96.5%

Compound: O=C(/C=C/c1cccnc1)/C=C/c1cccnc1
- growth (NCI-H23 lung): -5.04% (active)
- growth (NCI-H226 lung): 2.94% (active)
- growth (NCI-H322M lung): 122%
- growth (HOP-62 NSCLC): 98.9%
- growth (NCI-H460 lung): 18.5%
- growth (NCI-H522 lung): -91.2% (active)
- growth (A549/ATCC NSCLC): 6.27% (active)
- growth (786-0 renal): 5.1% (active)
- growth (COLO 205 colon): -84.8% (active)
- growth (DU-145 prostate): -29.6% (active)
- growth (K-562 leukemia): -15.2% (active)
- growth (MALME-3M melanoma): -8.19% (active)
- growth (MDA-MB-231 breast): 20.4%
- growth (RXF 393 renal): -84.9% (active)
- growth (SF-268 CNS): -64% (active)
- growth (SF-295 CNS): 41.6%
- growth (SF-539 CNS): -46.1% (active)
- growth (UACC-257 melanoma): 31.2%
- growth (M14 melanoma): -47.3% (active)
- growth (HCT-15 colon): -9.07% (active)

Compound: O=C1/C(=C/c2ccc3cccc(Cl)c3n2)SC(=S)N1CCc1ccc(O)cc1
- growth (NCI-H23 lung): 94.1%
- growth (NCI-H226 lung): 86.1%
- growth (NCI-H322M lung): 91.6%
- growth (HOP-62 NSCLC): 86.7%
- growth (NCI-H460 lung): 99.1%
- growth (NCI-H522 lung): 54.9%
- growth (A549/ATCC NSCLC): 93.6%
- growth (786-0 renal): 94.2%
- growth (COLO 205 colon): 107%
- growth (DU-145 prostate): 101%
- growth (K-562 leukemia): 86.2%
- growth (MALME-3M melanoma): 74.7%
- growth (MDA-MB-231 breast): 79.9%
- growth (RXF 393 renal): 103%
- growth (SF-268 CNS): 84.9%
- growth (SF-295 CNS): 91.9%
- growth (SF-539 CNS): 86.9%
- growth (UACC-257 melanoma): 100%
- growth (M14 melanoma): 90.8%
- growth (HCT-15 colon): 86.1%

Compound: CCCn1cnc2c1c(=O)n(CCCCC(C)=O)c(=O)n2C
- growth (NCI-H23 lung): 105%
- growth (NCI-H226 lung): 100%
- growth (NCI-H322M lung): 97.4%
- growth (HOP-62 NSCLC): 101%
- growth (NCI-H460 lung): 103%
- growth (NCI-H522 lung): 113%
- growth (A549/ATCC NSCLC): 95.8%
- growth (786-0 renal): 104%
- growth (COLO 205 colon): 104%
- growth (DU-145 prostate): 118%
- growth (K-562 leukemia): 90.9%
- growth (MALME-3M melanoma): 113%
- growth (MDA-MB-231 breast): 104%
- growth (RXF 393 renal): 103%
- growth (SF-268 CNS): 99.3%
- growth (SF-295 CNS): 118%
- growth (SF-539 CNS): 101%
- growth (UACC-257 melanoma): 102%
- growth (M14 melanoma): 104%
- growth (HCT-15 colon): 103%

Compound: COc1ccc(C(=O)Nc2nc(-c3ccc(Cl)cc3)cs2)cc1
- growth (NCI-H23 lung): 114%
- growth (NCI-H226 lung): 95.6%
- growth (NCI-H322M lung): 86.8%
- growth (HOP-62 NSCLC): 90.8%
- growth (NCI-H460 lung): 105%
- growth (NCI-H522 lung): 105%
- growth (A549/ATCC NSCLC): 100%
- growth (786-0 renal): 108%
- growth (COLO 205 colon): 102%
- growth (DU-145 prostate): 111%
- growth (K-562 leukemia): 104%
- growth (MALME-3M melanoma): 111%
- growth (MDA-MB-231 breast): 105%
- growth (RXF 393 renal): 97.1%
- growth (SF-268 CNS): 105%
- growth (SF-295 CNS): 97.5%
- growth (SF-539 CNS): 93%
- growth (UACC-257 melanoma): 98.5%
- growth (M14 melanoma): 113%
- growth (HCT-15 colon): 94.9%
